High-throughput results: PubChem, several laboratories
HMGR II inh: E. faecalis class II HMG-CoA reductase inhibition | purified E. faecalis HMGR, NADPH absorbance 340 nm kinetic | inhibition, % at 10 µM | 190,000 compounds, 0.41% hits;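 active means inhibition above a set limit, the median over all tested compounds plus 3 SD, cut at about 9.5% in these data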;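 further: enzyme runs in reverse so mevalonate oxidation gives rising NADPH absorbance; 0% = complete reaction with DMSO and 100% = background rate lacking mevalonate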
Avidin fluor: avidin bead compound fluorescence profile; Avidin beads, compound fluorescence 488/530 nm, flow cytometry; stronger effect = higher value; 220,000 compounds, 0.38% hits; AID 1775; fluorescence (KMESF) at 10 µM; in the data active means fluorescence above about 47
GSH fluor: GSH bead compound fluorescence profile; 190,000 compounds, 0.25% hits; GSH beads flow cytometry, compound fluorescence 488/530 nm; stronger effect = higher value; fluorescence (KMESF) at 10 µM; in the data active means fluorescence above about 89;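 further: glutathione beads carrying GST-tagged Bcl family fusion proteins plus one bare bead set; values are compound well signal with DMSO vehicle wells as background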
PGE2 EP2 inh: blocks the human prostaglandin E2 receptor EP2; C6 glioma cells expressing human EP2, cAMP TR-FRET; cells stimulated with saturating PGE2; inhibition, % at 25 µM; P43116; 260,000 compounds, 0.52% hits; AID 1422;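 active means percent inhibition above 40 after rounding to a whole number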;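 further: rat C6 glioma host cells with rolipram phosphodiesterase inhibitor present; the protocol text gives 20 µM as final concentration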
Target sequence (P43116 whole entry, looked up): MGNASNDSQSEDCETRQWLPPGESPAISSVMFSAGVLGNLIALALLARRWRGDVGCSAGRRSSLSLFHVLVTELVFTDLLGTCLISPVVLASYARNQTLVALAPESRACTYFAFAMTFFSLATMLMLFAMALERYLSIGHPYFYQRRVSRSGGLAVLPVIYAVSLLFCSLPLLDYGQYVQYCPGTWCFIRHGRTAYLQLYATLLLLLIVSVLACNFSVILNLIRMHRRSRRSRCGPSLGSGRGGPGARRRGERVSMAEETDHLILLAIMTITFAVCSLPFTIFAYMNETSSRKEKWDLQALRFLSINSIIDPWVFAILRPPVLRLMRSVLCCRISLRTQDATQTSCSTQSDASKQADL
EP2 mod: modulates human prostaglandin E2 receptor EP2 signaling; P43116; EP2-expressing cells, cAMP HTRF FRET, PGE2 co-stimulation; induction, % at 25 µM; 260,000 compounds, 0.83% hits;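 active means compounds whose cAMP rise, as percent of the full-agonist control response, exceeds 60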;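 further: rat C6 glioma line stably carrying human EP2 under a CMV promoter; the protocol text gives 20 µM as final concentration; 100% = response of wells given 1 µM PGE2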
EP2 cAMP induct: EP2 receptor cAMP induction, counter-screens negative; shares compounds with EP2 mod; C6 glioma EP2 cells, cAMP HTRF induction; plus low (about EC15) PGE2 agonist; AID 1080; calls only at 20 µM (by protocol); 1,300 compounds, 47% hits;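 active means cAMP induction above 50% in the main assay while under 30% in all four parallel counter assays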;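 further: rat C6 glioma cells stably expressing human EP2 receptor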
* marks the source's active call; other numbers are inactive results; i = inactive; . = no result shown; + = active, no number. Hits are enriched below; roughly 2.1% of the tested compounds scored in any of these assays.

SMILES | HMGR II inh | Avidin fluor | GSH fluor | PGE2 EP2 inh | EP2 mod | EP2 cAMP induct
CCOC(=O)Cn1c(=S)[nH]c2c(oc3ccc(Cl)cc32)c1=O | 2 | 15 | 28 | 16 | 98* | i
C=C(C)Cn1c(Cc2ccccc2)nc2ccccc21 | . | . | . | 5 | 25 | .
CCN(Cc1ccncc1)Cc1c(O)ccc2ccccc12 | 5 | 23 | 12 | 8 | -46 | .
c1ccc2c(CNCC3CCCO3)cccc2c1 (stereo unspecified) | . | . | . | 10 | -31 | .
O=C(CSc1ccccc1F)NC(=O)NCc1ccco1 | 4 | 11 | 11 | 6 | -9 | .
CCCCOc1ccccc1Cn1c(=O)oc2ccc(C)cc21 | -4 | 37 | 28 | 3 | 79* | +
CC(C)c1cc(=O)oc2c3c4c(cc12)CCCN4CCC3 | 5 | 12 | 11 | 3 | 54 | +
Cc1ccc(S(=O)(=O)N2CCC(C(=O)Nc3ccc(Br)cc3)CC2)cc1 | . | . | . | 10 | -60 | .
O=C(C1CCN(S(=O)(=O)c2ccc(Cl)cc2)CC1)N1CCOCC1 | -1 | 9 | 11 | 9 | 17 | .
CCOC(=O)c1cc2sccc2n1CCCC#N | . | . | . | 11 | 23 | .
Cc1sc2ncnc(SCc3ccco3)c2c1C | -3 | 36 | 18 | 9 | 64* | +
O=C(COc1ccccc1)Nc1ccccc1Oc1ccccc1 | -1 | 3 | 7 | 4 | 72* | +
O=C1CC(O)(c2ccccc2)C(c2ccccc2)=C1c1ccccc1 (stereo unspecified) | -4 | 7 | 61 | 10 | 76* | +
Cc1cccc(OCCCC(=O)N2CCCc3ccccc32)c1C | -3 | 7 | 41 | 7 | 82* | +
CCOP(=O)(c1ccccc1)c1nc(-c2ccccc2Cl)oc1N1CCCCC1 (stereo unspecified) | -8 | 12 | 28 | 6 | 71* | +
Cc1nnc2nc(-c3ccc(NC(=O)C4CCN(S(C)(=O)=O)CC4)cc3)cn2c1C | . | . | . | 7 | -20 | .
Cc1nnc(SCC(=O)N2c3ccccc3C(C)(c3ccccc3)CC2(C)C)s1 (stereo unspecified) | -3 | 10 | 4 | 2 | 67* | i
CC(=O)c1sc2nc(-c3ccc4c(c3)OCO4)cc(C(F)(F)F)c2c1N | . | . | . | 18 | -8 | .
Cc1ccc(SCc2cc(=O)n3ccsc3n2)c(C)c1 | -2 | 22 | 10 | 9 | 23 | .
COc1cccc2cc(/C(=N/O)c3ccccc3)oc12 | -3 | 6 | 12 | 5 | 68* | +
CC(=C\c1ccccc1)/C=C1/SC(=S)N(C(C(=O)O)C(C)C)C1=O (stereo unspecified) | 1 | 2 | 11 | 6 | 54 | +
CC(=O)OCC(=O)[C@@]12OC(C)(C)O[C@@H]1C[C@H]1[C@H]3CC=C4C[C@@H](O)CC[C@]4(C)[C@@H]3CC[C@@]12C | . | . | . | 40* | 52 | i
COc1cc2nc(N3CCN(C(=O)C4CCCO4)CC3)nc(N)c2cc1OC (stereo unspecified) | -3 | 12 | 22 | 18 | 6 | i
O=c1c2c(n3nnnc3n1-c1ccccc1)-c1ccccc1CC21CCCC1 | -8 | 11 | 25 | 20 | 73* | +
Nc1[nH]n2c(=O)c3c(nc2c1N=Nc1ccccc1)CCCC3 | -4 | 7 | 19 | 8 | 90* | +
SMILES | HMGR II inh | Avidin fluor | GSH fluor | PGE2 EP2 inh | EP2 mod | EP2 cAMP induct
OC(COc1ccccc1)Cn1c2ccccc2c2ccccc21 (stereo unspecified) | -4 | 13 | 16 | 11 | 71* | +
COc1cccc(C2c3[nH]c4ccccc4c3CCN2Cc2cnc(C)s2)c1OC (stereo unspecified) | -1 | 3 | 11 | 2 | 32 | .
CN(C)CCCN[C@@H]1CCN(Cc2ccc(F)cc2)C[C@H]1O | . | . | . | 4 | -24 | .
CCCNS(=O)(=O)c1ccc(-n2cnnn2)c(OC)c1 | -8 | 10 | 16 | 5 | 6 | .
Cc1nc2ccccc2n1CC(N)=O | . | . | . | 6 | -14 | .
Cc1ccc(-n2c(Cc3cccc4ccccc34)n[nH]c2=S)c(C)c1 | -5 | 9 | 13 | 7 | 61* | +
O=C(Nc1ccccc1)NC1(C(=O)N2CCN3CCCC3C2)CCCCC1 (stereo unspecified) | . | . | . | 5 | 4 | .
CCOc1cccc(CNc2ccc(O)cc2)c1OCc1ccc(Cl)cc1Cl | -5 | 7 | 22 | . | 14 | .
Cc1noc(C)c1CSc1nc2sc(C)c(C)c2c(=O)n1-c1ccccc1 | 0 | 12 | 34 | 21 | 29 | .
S=c1[nH]nc(-c2ccc(Br)o2)n1Cc1ccccc1 | -10 | 8 | 56 | 8 | 62* | i
COc1ccccc1C1c2[nH]c3ccccc3c2CCN1Cc1cnc(C)s1 (stereo unspecified) | -3 | 7 | 14 | 8 | 80* | +
CC(=O)c1c(-c2cccs2)nc2n(C)c3ccccc3n12 | . | . | . | 18 | 16 | .
Cc1ccccc1NC(=O)CSc1nc(COc2ccccc2)nc2ccccc12 | 3 | 32 | 16 | 7 | 85* | i
CCN(CC)CCN1C(=O)C(=O)/C(=C(\O)c2ccc(OC)c(F)c2)C1c1ccncc1 (stereo unspecified) | . | . | . | 9 | 18 | .
CCC(C(=O)N1CCC(c2c(S(C)(=O)=O)cnc3ncnn23)CC1)c1ccccc1 (stereo unspecified) | . | . | . | . | -24 | .
COCCn1c(=O)n(CC(=O)NCCc2ccccc2)c2cccnc21 | . | . | . | . | 0 | .
COc1ccc(NC(=O)CSc2nnc(C)n2CC2CCCO2)cc1 (stereo unspecified) | . | . | . | 9 | 16 | .
Cc1cc(SCC(=O)Nc2cccnc2Cl)nc2ccccc12 | -3 | 10 | 10 | 4 | 67* | i
O=C(O)c1cccc(NN=C2c3ccccc3-c3ccccc32)c1 | -11 | 9 | 15 | 3 | 75* | i
CCCOC(=O)c1cc(-c2ccc(/C=C3\SC(N)=NC3=O)o2)ccc1Cl | . | . | . | 13 | 36 | .
Cc1ccc(-n2c(SCC(N)=O)nc3c(c2=O)C2(CCCC2)Cc2ccccc2-3)cc1 | 1 | 14 | 15 | 13 | 71* | i
CC1=NN(c2ccc(S(=O)(=O)O)cc2)C(=O)/C1=C\c1ccc(Cl)cc1 | . | . | . | 43* | 50 | i
CC(C)n1cc(-c2ccc(Cl)cc2)cc(C#N)c1=O | 1 | 23 | 10 | 10 | 68* | i
Cc1ccc(NC(=O)C(C#N)Cc2ccncc2)c(C)c1 (stereo unspecified) | . | . | . | 15 | -2 | .
CCOC(=O)c1c(CC(C)C)csc1NC(=O)CCl | -8 | 24 | 22 | . | 74* | i
Cn1c(N/N=C/c2cccs2)cc(=O)n(C)c1=O | -1 | 14 | 25 | . | 10 | .
Cc1ccc(-c2cc(C(F)(F)F)nn2-c2ccc(S(N)(=O)=O)cc2)cc1 | . | . | . | 11 | 66* | +
